Laboratory results reported in the supplement of paper PMC6555819.

Tests used:
Assay in all cases: PBM binding z-score (relative to random genomic background probes); higher = stronger binding; sequences stand for … in GC…GCGATTGACAGCGTAGAATGAAGG
[1] = system: FXR:RXRa (NR concentration 270 nM, RXRa partner concentration 90 nM)
In short: (§1)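 The probes on custom Agilent 4×180K protein-binding microarrays were double-stranded, with 34-nt variable regions bearing direct-repeat seeds, single-nucleotide variants, half-site ablations and random human genomic background sequences. Incubation lasted 1 h with ligand-free nuclear receptor dimers in PBS pH 7.4, 2% milk, 0.02% Triton X-100, 1 mM DTT, 0.2 mg/mL BSA and 0.4 mg/ml salmon testes DNA. Antibodies against each partner (one per run) detected bound dimers, and fluorescence scans were regression-normalized. Binding z-scores take the random background probes as reference.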

[2] = system: LXRa:RXRa (NR concentration 270 nM, RXRa partner concentration 90 nM)
In short: as §1

[3] = system: LXRa homodimer (NR concentration 270 nM)
In short: as §1

[4] = system: LXRb:RXRa (NR concentration 270 nM, RXRa partner concentration 90 nM)
In short: as §1

[5] = system: LXRb homodimer (NR concentration 270 nM)
In short: as §1

[6] = system: PPARa:RXRa (NR concentration 270 nM, RXRa partner concentration 90 nM)
In short: as §1

[7] = system: PPARg:RXRa (NR concentration 180 nM, RXRa partner concentration 90 nM)
In short: as §1

[8] = system: PPARg:RXRa 270nM:90nM, anti-RXR (NR concentration 270 nM, RXRa partner concentration 90 nM)
In short: as §1

[9] = system: PPARg:RXRa 30nM:10nM, anti-RXR (NR concentration 30 nM, RXRa partner concentration 10 nM)
In short: as §1

[10] = system: PPARg:RXRa 90nM:30nM, anti-RXR (NR concentration 90 nM, RXRa partner concentration 30 nM)
In short: as §1

[11] = system: PPARg:RXRa DBDmut IVT, anti-RXR (DBD mutation: RXRa K156A/R161A, NR concentration 270 nM, RXRa partner concentration 90 nM)
In short: as §1

[12] = system: PPARg:RXRa IVT, anti-PPARg (NR concentration 270 nM, RXRa partner concentration 90 nM)
In short: as §1

[13] = system: PPARg DBDmut:RXRa IVT, anti-PPARg (DBD mutation: PPARg1 K132A/R137A, NR concentration 270 nM, RXRa partner concentration 90 nM)
In short: as §1

[14] = system: PPARg DBDmut IVT, anti-PPARg (DBD mutation: PPARg1 K132A/R137A, NR concentration 270 nM)
In short: as §1

[15] = system: PPARg homodimer (NR concentration 180 nM)
In short: as §1

[16] = system: PXR:RXRa (NR concentration 270 nM, RXRa partner concentration 90 nM)
In short: as §1

[17] = system: PXR homodimer (NR concentration 270 nM)
In short: as §1

[18] = system: RARa:RXR (NR concentration 270 nM, RXRa partner concentration 90 nM)
In short: as §1

[19] = system: RARa homodimer (NR concentration 270 nM)
In short: as §1

[20] = system: RARb:RXRa (NR concentration 270 nM, RXRa partner concentration 90 nM)
In short: as §1

Row | Sequence | PBM binding z-score [1] | PBM binding z-score [2] | PBM binding z-score [3] | PBM binding z-score [4] | PBM binding z-score [5] | PBM binding z-score [6] | PBM binding z-score [7] | PBM binding z-score [8] | PBM binding z-score [9] | PBM binding z-score [10] | PBM binding z-score [11] | PBM binding z-score [12] | PBM binding z-score [13] | PBM binding z-score [14] | PBM binding z-score [15] | PBM binding z-score [16] | PBM binding z-score [17] | PBM binding z-score [18] | PBM binding z-score [19] | PBM binding z-score [20]
1 | TAGCCTAGGTCAGATCGGGCCAGTATACGCTATA | 1.61 | 1.09 | -0.264 | 0.666 | -0.213 | 1.7 | 0.85 | 0.845 | -0.133 | 0.327 | 0.415 | 1.78 | 0.225 | -0.375 | 0.0641 | 1.01 | -0.518 | 1.42 | -0.937 | 3.02
2 | ACAGACAGGTGAGTGAGGGTAACTCAGCTGGACG | 0.174 | 0.269 | -0.243 | -0.0988 | -0.478 | 0.503 | 0.629 | 0.0987 | -0.248 | -0.159 | 0.621 | 0.841 | -0.523 | -0.675 | 0.225 | -0.025 | 0.261 | 0.222 | -0.162 | 0.987
3 | CCTACTGTGCCAAAAAGGTCATTGATGCCGATAA | 4.4 | 4.59 | 4.4 | 4.55 | 1.59 | 4.73 | 3.18 | 3.69 | 1.41 | 3 | 3.31 | 3.57 | 0.316 | 0.475 | 3.9 | 4.76 | 2.5 | 5.24 | 2.59 | 3.99
4 | AGAATGAGGTTATACGTAGATCAGAGAAGAAAGT | 2.4 | 1.86 | 0.0397 | 1.57 | 0.2 | 3.2 | 2.36 | 2.1 | 0.792 | 1.45 | 3.8 | 2.41 | 0.986 | 0.988 | 1.35 | 1.1 | 0.455 | 1.51 | 0.376 | 1.38
5 | TCTCGTAGATCAAAGGTTAAGAAAGCCGAAGCCT | 1.56 | 1.85 | -0.119 | 1.9 | -0.471 | 3.46 | 4.19 | 5.74 | 4.84 | 6 | 1.73 | 1.46 | -0.063 | -0.642 | 0.726 | 1.89 | -0.203 | 2.71 | 0.027 | 1.69
6 | CGAACGAGTGCATGAGTTGATAGCAAATGCCGAT | -0.259 | -0.143 | -0.369 | -0.0215 | -0.861 | 0.127 | 0.68 | 0.262 | -0.00177 | -0.142 | -0.266 | -0.442 | -0.401 | 0.0555 | -0.0589 | 0.62 | 0.717 | 0.133 | -0.713 | 0.209
7 | TCTTGTAGATCCACAGGAGGTTAAGAAAGATCGA | 0.0862 | 1.26 | -0.232 | 1.08 | -0.363 | 1.05 | -0.0307 | 1.43 | 2.66 | 1.83 | 1.11 | 0.557 | 0.829 | 0.516 | -0.676 | 0.82 | -0.22 | 1.22 | 0.176 | 0.506
8 | ATAGAAAGGTCGTGAGGTGAGTATACAGAAAGGC | 4.9 | 3.76 | 0.49 | 3.4 | 0.703 | 4.86 | 4.33 | 4.37 | 2.46 | 3.57 | 0.952 | 2.43 | 1.91 | 1.19 | 2 | 3.19 | 0.712 | 4.26 | 1.11 | 3.97
9 | TCATATAGGTAAAGGTCAAAGTCGAACGATATGA | 6.53 | 6.13 | 4.7 | 5.5 | 2.62 | 6.15 | 7.64 | 6.9 | 6.04 | 7.15 | 4.49 | 5.4 | 2.71 | 1.9 | 5.15 | 5.54 | 1.88 | 6.36 | 3.75 | 5.17
10 | AGAACGAGGGCACGCCGAGTTGATAGCAGAGTAG | 0.906 | 0.551 | -0.503 | 0.0965 | -0.66 | 2.36 | 2.1 | 1.92 | 0.0797 | 0.871 | 3.84 | 4.08 | 0.68 | -0.645 | 0.0729 | 1.38 | 0.119 | 0.82 | -0.438 | 2.57
11 | ATCTCTACGTAACAAGTTCAGTGAAAGAGAGGAC | 0.253 | 0.5 | 0.496 | 0.811 | 1.27 | 0.449 | 0.368 | 0.316 | 0.334 | 0.321 | -0.487 | 0.36 | 1.13 | 1.51 | 0.708 | 1.56 | 2.01 | 0.741 | 0.878 | 1.46
12 | GCTGCTTGGTCAACTGATGGTCAGCTAAAGCTCG | -0.663 | -0.552 | -0.675 | -0.752 | -0.593 | -0.414 | -0.68 | -0.367 | -1.15 | -0.725 | 0.408 | 0.0173 | -0.74 | -1.06 | -0.674 | -0.491 | -0.859 | -0.138 | -0.784 | 1.24
13 | TCAGACAGGTGAAAGTAACTCAGGTACGCAGTCG | 0.453 | 0.738 | -0.345 | 0.85 | -0.276 | 1.32 | 0.821 | 2.21 | 4.08 | 2.92 | 2.49 | 1 | 0.398 | 0.588 | 0.14 | 0.584 | 0.498 | 0.768 | 0.295 | 0.907
14 | CGTCCAAGGTCATAGGTCAGTGAAGAGATGACGG | 7.34 | 5.78 | 1.65 | 4.74 | 1.02 | 6.22 | 7.76 | 7.27 | 5.12 | 7.07 | 3.46 | 4.78 | 0.896 | -0.0935 | 3.35 | 5.48 | 1.01 | 6.98 | 1.13 | 5.36
